# Hits are enriched below; roughly 27% of the tested compounds scored in any of these assays.
# CYP2C9 inh = inhibitors of human CYP2C9; CYP2C9 Supersomes, luciferin-H conversion, luminescence; P11712; inhibition, % at 5 µM; AID 777; actives 20% (n = 96,000);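 active means blocking of liver enzyme CYP2C9 beyond about 50% at 5 µM, limit read from the data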
# Cav3 T inh = blocks human Cav3.2 T-type calcium channel; B-score at 10 µM; Cav3.2-expressing cells, Fluo-4 calcium fluorescence FDSS; active compounds read low; actives 4% (n = 100,000); O95180;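 active means single-dose well whose peak fluorescence ratio is a statistical outlier from its plate by either plate-standardised score or position-corrected B-score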
# CYP2C19 inhib = human CYP2C19 inhibition. P33261. inhibition, % at 5 µM. CYP2C19 Supersomes, luciferin-H EGE luminescence, 30 min. actives 21% (n = 96,000);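 active means CYP2C19 inhibition above a set limit at 5 µM in the primary screen, cut at about 50% in these data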;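 further: plate controls were negative control wells for no effect and 2.5 mM tranylcypromine positive control for full effect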
# Target sequence (P33261 whole entry, looked up): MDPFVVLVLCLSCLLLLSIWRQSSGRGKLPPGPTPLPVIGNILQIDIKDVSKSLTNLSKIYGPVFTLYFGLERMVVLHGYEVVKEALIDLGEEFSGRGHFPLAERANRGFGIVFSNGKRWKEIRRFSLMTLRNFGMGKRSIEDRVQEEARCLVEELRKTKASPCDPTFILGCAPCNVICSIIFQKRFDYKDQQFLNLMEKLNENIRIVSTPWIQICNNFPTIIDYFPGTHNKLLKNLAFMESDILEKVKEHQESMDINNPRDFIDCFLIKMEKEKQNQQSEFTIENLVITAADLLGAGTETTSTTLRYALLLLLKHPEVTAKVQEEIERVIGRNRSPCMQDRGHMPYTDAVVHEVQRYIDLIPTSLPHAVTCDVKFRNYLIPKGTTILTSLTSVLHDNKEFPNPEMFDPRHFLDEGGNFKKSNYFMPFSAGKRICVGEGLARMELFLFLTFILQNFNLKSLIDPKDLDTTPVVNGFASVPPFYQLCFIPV
# CYP2C19 act = cytochrome P450 2C19 (human) activation | P33261 | recombinant CYP2C19, luciferin-H EGE luminescence; active compounds read high; 0 = fully inhibited enzyme, 1 = untreated enzyme | activation factor at 5 µM | 96,000 tested, under 10 active | AID 1025;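 active means activation factor of at least 2 at 5 µM in the primary screen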;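 further: 0 = wells with 2.5 mM tranylcypromine and 1 = vehicle-only wells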
# CYP2C9 act = CYP2C9 (human) activation; P11712; recombinant CYP2C9, luciferin-H conversion, luminescence; active compounds read high; factor 1 = untreated enzyme, 0 = blocked; activation factor at 5 µM; actives 1.4% (n = 96,000); AID 1024;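 active means activation factor of 2 or more for CYP2C9 at a 5 µM dose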;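 further: 0 = sulfaphenazole-blocked wells and 1 = vehicle-only wells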
# Active calls of the source: *; . = no result shown.
SMILES,CYP2C9 inh,Cav3 T inh,CYP2C19 inhib,CYP2C19 act,CYP2C9 act
Cc1ccc(-c2noc(CN(C(=O)Cc3ccccc3)C(C)C)n2)cc1,78*,-3.4,74*,0.3,0.2
Cc1ccc(-n2cc(C(=O)c3ccc4ccccc4c3O)cn2)cc1,-39,-0.75,-1,1,1.4
COc1ccc(NC(=O)CC2Oc3ccccc3NC2=O)cc1 (configuration not stated),4,-0.18,23,0.8,1
Fc1ccc(OCCOCCNCC2CCCO2)cc1 (configuration not stated),.,-0.35,.,.,.
FC(F)(F)c1cc(-c2ccco2)nc(NCc2ccccc2)n1,36,-0.57,14,0.9,0.6
CC1CCCN(CC(=O)Nc2ccc(S(=O)(=O)NC3CCCCC3)cc2)C1 (configuration not stated),52*,-0.49,78*,0.2,0.5
Cc1cc(C)c(NC(=O)C(C)c2cccc(C(=O)c3ccccc3)c2)c(C)c1 (configuration not stated),73*,-5.5*,72*,0.3,0.3
CCOC(=O)C1(CCC(C)C)CC(CSc2nc3ccccc3[nH]2)OC1=O (configuration not stated),58*,-2.3,14,0.9,0.4
Cc1[nH]c2ccc(F)cc2c(=O)c1SC(F)(F)C(F)C(F)(F)F (configuration not stated),56*,-1.4,80*,0.2,0.4
O=C(Cc1cn2ccsc2n1)Nc1nc2c(s1)CN(Cc1ccccc1)CC2,8,0.036,-7,1.1,0.9
Cc1ccc(N(C(=O)c2cccs2)C2C=CS(=O)(=O)C2)cc1 (configuration not stated),-3,1.8,16,0.8,1
COC(=O)c1ccccc1NC(=O)CSc1nc(O)cc(=O)n1C1CCCC1,74*,1.2,28,0.7,0.3
CC(=O)Nc1sc2c(c1CN1CCN(C)CC1)CCCC2,-12,1.7,20,0.8,1.1
O=C(Nc1cccc(C(F)(F)F)c1)c1ccc2nc(-c3ccco3)c(-c3ccco3)nc2c1,49,-4.8*,34,0.7,0.5
CC1CCCC(C)N1C(=O)COC(=O)c1ccc(O)cc1 (configuration not stated),10,1.5,-16,1.2,0.9
O=C(O)C(Oc1ccc2c3c(c(=O)oc2c1)CCC3)c1ccccc1 (configuration not stated),-11,-0.086,-16,1.2,1.1
N#Cc1ccc(-c2ccc3c(c2)OCO3)nc1SCC(=O)OCc1ccccc1,92*,-4.6*,-24,1.2,0.1
CC1(c2ccc(Cl)c(Cl)c2)NC(=S)N2C1NC(=S)N2c1ccccc1 (configuration not stated),37,-5.4*,78*,0.2,0.6
CC(=O)N1CCc2cc(S(=O)(=O)CCC(=O)Nc3ccc4c(c3)OCCO4)ccc21,4,0.068,12,0.9,1
O=C(COc1ccc(S(=O)(=O)NC2CCCCC2)cc1)Nc1ccc2c(c1)OCCO2,80*,-3,44,0.6,0.2
Cc1ccccc1C(=O)NC(C)c1ccc2c(c1)CCCC2 (configuration not stated),-123,-3.1,18,0.8,2.2*
CCOc1ncccc1C(=O)OCC(=O)NCCc1ccccc1,16,0.62,68*,0.3,0.8
CCC1CCCCN1C(=O)Cn1c(C(=O)OC)cc2ccsc21 (configuration not stated),38,-0.34,53*,0.5,0.6
O=c1cc(-c2ccccc2)nc2nc(SCc3ccccc3)[nH]n12,90*,-4.6*,1,1,0.1
CSc1nnc(Cn2c(=O)sc3ccccc32)n1CCc1ccccc1,45,-1.2,39,0.6,0.6
SMILES,CYP2C9 inh,Cav3 T inh,CYP2C19 inhib,CYP2C19 act,CYP2C9 act
O=C(/C=C/c1ccc2c(c1)OCO2)Nc1nc(-c2ccccc2)cs1,74*,-2.2,59*,0.4,0.3
COCCCNC(=O)CN1C(=O)c2ccccc2C1=O,0,0.15,3,1,1
Cc1ccccc1N(C)C(=O)c1coc(=O)c2ccccc12,-14,0.33,22,0.8,1.1
O=C1CC(N2CCN(C/C=C/c3ccccc3)CC2)C(=O)N1Cc1cccs1 (configuration not stated),36,-0.32,55*,0.4,0.6
CCN(CC)S(=O)(=O)c1ccc2c3c(cccc13)C(=O)N2,7,0.56,89*,0.1,0.9
O=P1(Nn2cnnc2)C=C(c2ccccc2)OC(c2ccccc2)=C1,-22,0.19,-4,1,1.2
Cn1nc(C(C)(C)C)cc1C(=O)Nc1nc2c(s1)C(=O)CC(C)(C)C2,8,0.88,10,0.9,0.9
COc1ccc2c(c1)c1ncn(Cc3ccco3)c(=O)c1n2C,72*,0.0076,75*,0.3,0.3
O=c1cc(N2CCc3ccccc32)[nH]c(=O)n1Cc1ccc(F)cc1,14,.,11,0.9,0.9

# Compound activity (PubChem BioAssay)
